Records with an inconclusive call do not appear. Activity calls are given as the source filed them. The calls were made as follows, unless noted: active = hit-call score of the fitted dose curve at least 0.9, where 1 is the maximum; inconclusive = response in the unintended direction; inactive = score below 0.9.
Tests used:
[1] = TOX21_p53_BLA_p2_viability: Viability Assessment in the Tox21 HCT-116 p53 Agonism Beta-lactamase Assay, Phase 2 (AID 2283591);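 also: compound exposure lasted 16 h at 37 °C; actives lower the ATP signal meaning cytotoxicity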
Procedure, shortened: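 HCT-116 p53-bla cells (4000/well) rested 5 h at 37C, then received compounds in DMSO (217-fold dilution) for 16 h at 37C, 5% CO2. After the CCF4 read, CellTiter-Glo was added; ATP luminescence was read after 30 min at room temperature.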

[2] = molecular target: Cellular tumor antigen p53 (Homo sapiens) (UniProt P04637); assay: TOX21_p53_BLA_p2_ratio: Tox21 HCT-116 p53 Agonism Beta-lactamase Assay, Ratio, Phase 2 (AID 2283592)
Cellular tumor antigen p53 (Homo sapiens), sequence (P04637 whole entry, looked up): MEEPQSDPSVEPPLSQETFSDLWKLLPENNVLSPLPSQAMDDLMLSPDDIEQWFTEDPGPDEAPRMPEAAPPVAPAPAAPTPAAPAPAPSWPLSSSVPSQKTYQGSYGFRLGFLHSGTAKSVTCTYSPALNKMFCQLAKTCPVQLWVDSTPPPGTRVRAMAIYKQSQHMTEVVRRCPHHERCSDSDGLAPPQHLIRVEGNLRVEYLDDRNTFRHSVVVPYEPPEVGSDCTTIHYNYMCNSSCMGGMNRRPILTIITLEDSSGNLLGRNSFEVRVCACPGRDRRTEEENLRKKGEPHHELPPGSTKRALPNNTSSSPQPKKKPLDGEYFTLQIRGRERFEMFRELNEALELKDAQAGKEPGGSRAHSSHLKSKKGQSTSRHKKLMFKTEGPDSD
Procedure, shortened: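 HCT116 cells carrying a p53-responsive beta-lactamase reporter were plated, incubated 5 h at 37C, then dosed with compounds in DMSO (217-fold dilution) for 16 h. CCF4-AM substrate was added for 2 h at room temperature; the 460/530 nm emission ratio gave gain-of-signal activity relative to DMSO.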

[3] = molecular target: Cellular tumor antigen p53 (Homo sapiens) (UniProt P04637); assay: TOX21_p53_BLA_p3_ratio: Tox21 HCT-116 p53 Agonism Beta-lactamase Assay, Ratio, Phase 3 (AID 2283596)
Procedure, shortened: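 HCT116 p53-bla cells (4000/well) given compound in DMSO (217-fold dilution) after 5 h, incubated 16 h at 37C. CCF4-AM substrate 2 h at room temperature; 460/530 nm emission ratio, gain fitted against DMSO.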

[4] = TOX21_p53_BLA_p4_viability: Viability Assessment in the Tox21 HCT-116 p53 Agonism Beta-lactamase Assay, Phase 4 (AID 2283597);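 also: hits lower the luminescence signal meaning cytotoxicity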
Procedure, shortened: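 HCT116 p53-bla cells (4000/well) rested 5 h at 37C, then received compounds in DMSO (217-fold dilution) for 16 h at 37C, 5% CO2. CellTiter-Glo was added after the CCF4-AM read, and luminescence was read after 30 min at room temperature.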

[5] = molecular target: Cellular tumor antigen p53 (Homo sapiens) (UniProt P04637); assay: TOX21_p53_BLA_p5_ratio: Tox21 HCT-116 p53 Agonism Beta-lactamase Assay, Ratio, Phase 5 (AID 2283599)
Procedure, shortened: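 HCT-116 cells carrying a p53-inducible beta-lactamase reporter were seeded at 4000 cells/well and dosed after 5 h with compound in DMSO (217-fold dilution). After 16 h at 37C, CCF4-AM substrate was added for 2 h, and the 460/530 nm emission ratio was scored as gain-of-signal versus DMSO.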

[6] = molecular target: Cellular tumor antigen p53 (Homo sapiens) (UniProt P04637); assay: TOX21_p53_BLA_p4_ratio: Tox21 HCT-116 p53 Agonism Beta-lactamase Assay, Ratio, Phase 4 (AID 2283601)
Procedure, shortened: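 HCT116 cells carrying an inducible beta-lactamase reporter were plated at 4000 cells/well, rested 5 h, then exposed to compounds in DMSO (217-fold dilution) for 16 h at 37C. CCF4-AM substrate was loaded 2 h at room temperature; 460/530 nm emission ratio scored gain-of-signal versus DMSO.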

[7] = TOX21_p53_BLA_p5_viability: Viability Assessment in the Tox21 HCT-116 p53 Agonism Beta-lactamase Assay, Phase 5 (AID 2283600)
Procedure, shortened: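 Cells were plated at 4000/well, rested 5 h at 37C, then given compounds in DMSO (217-fold dilution) for 16 h at 37C, 5% CO2. Following the CCF4-AM beta-lactamase read, CellTiter-Glo was added and luminescence was read after 30 min at room temperature.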

[8] = CCTE_Shafer_MEA_dev_per_burst_spike_percent: CCTE's Neural Network Formation Assay for Percent of Spikes in a Burst, Shafer Lab (AID 2284032; active = hit-call score of the fitted dose curve at least 0.9, where 1 is the maximum; inactive = score below 0.9)
Procedure, shortened: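 Rat primary cortical neurons on 16-electrode MEA wells, dosed from plating day 0 for 12 days with renewal on DIV 5 and 9; spikes-in-bursts percentage averaged over bursting electrodes, collapsed as AUC across days 5, 7, 9, 12; loss direction versus DMSO.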

[9] = CCTE_Shafer_MEA_dev_active_electrodes_number: CCTE's Neural Network Formation Assay for Number of Active Electrodes, Shafer Lab (AID 2284040)
Procedure, shortened: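 Rat cortical primary cultures, 1.5 x 10^5 cells/well, PEI-coated MEA, laminin drop. Continuous exposure DIV 0–12; full media/compound change DIV 5, 9. Readout: electrodes with mean firing ≥5 spikes/min; AUC across days; loss vs DMSO.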

[10] = CCTE_Shafer_MEA_dev_burst_rate: CCTE's Neural Network Formation Assay for Burst Rate, Shafer Lab (AID 2284042; active = hit-call score of the fitted dose curve at least 0.9, where 1 is the maximum; inactive = score below 0.9)
Procedure, shortened: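 Developmental network assay measuring how 12-day exposure of rat cortical neuron cultures alters bursting on extracellular MEA recordings. Values are AUC of well-mean burst rate across four recording days, relative to DMSO vehicle.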

[11] = CCTE_Shafer_MEA_dev_bursting_electrodes_number: CCTE's Neural Network Formation Assay for Number of Bursting Electrodes, Shafer Lab (AID 2284043)
Procedure, shortened: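 Primary rat cortical neurons were cultured on PEI-coated 48-well MEA plates (16 electrodes/well) and exposed from plating through day 12, with compound renewed at feeds on DIV 5 and 9. Electrodes bursting ≥1 per 2 min were counted on DIV 5, 7, 9, 12; trapezoidal AUC taken.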

[12] = CCTE_Shafer_MEA_dev_burst_duration_mean: CCTE's Neural Network Formation Assay for Mean Burst Duration, Shafer Lab (AID 2284045; active = hit-call score of the fitted dose curve at least 0.9, where 1 is the maximum; inactive = score below 0.9)
Procedure, shortened: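 Primary rat cortical neurons on PEI-coated 16-electrode MEA wells, exposed from plating through day 12 with compound renewed at DIV 5 and 9; spontaneous activity recorded days 5, 7, 9, 12. Well-mean burst duration collapsed as trapezoidal AUC, fitted for loss versus DMSO.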

[13] = CCTE_Shafer_MEA_dev_interburst_interval_mean: CCTE's Neural Network Formation Assay for Mean Interburst Interval, Shafer Lab (AID 2284046; active = hit-call score of the fitted dose curve at least 0.9, where 1 is the maximum; inactive = score below 0.9;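 also: well-mean interburst interval of bursting electrodes as AUC over four recording days; curve fitted for decrease in interburst interval relative to DMSO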)
Procedure, shortened: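 Network formation assay in primary rat cortical cultures, exposed from DIV 0 to 12. Mean interburst interval per well, integrated as AUC over four recordings.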

[14] = CCTE_Shafer_MEA_dev_inter_network_spike_interval_mean: CCTE's Neural Network Formation Assay for Mean Inter-network Spike Interval, Shafer Lab (AID 2284047; active = hit-call score of the fitted dose curve at least 0.9, where 1 is the maximum; inactive = score below 0.9)
Procedure, shortened: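 Compound was given at plating to primary rat cortical neurons and renewed with full medium changes on DIV 5 and 9. Extracellular activity was recorded on days 5, 7, 9, 12; AUC values were fitted for loss relative to DMSO control.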

[15] = CCTE_Shafer_MEA_dev_network_spike_number: CCTE's Neural Network Formation Assay for Number of Network Spikes, Shafer Lab (AID 2284048; active = hit-call score of the fitted dose curve at least 0.9, where 1 is the maximum; inactive = score below 0.9;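 also: synchronized bursts across electrodes counted on days 5 7 9 12 and integrated as AUC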)
Procedure, shortened: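 Primary rat cortical neurons were seeded at 1.5 x 10^5 cells/well on PEI-coated 16-electrode MEA wells with laminin, exposed from plating day 0, compound renewed at DIV 5 and 9. Network spikes were recorded on days 5, 7, 9, 12 and summarized as trapezoidal AUC versus DMSO.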

[16] = CCTE_Shafer_MEA_dev_network_spike_peak: CCTE's Neural Network Formation Assay for Mean Number of Electrodes in Network Spike, Shafer Lab (AID 2284049; active = hit-call score of the fitted dose curve at least 0.9, where 1 is the maximum; inactive = score below 0.9)
Procedure, shortened: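 Continuous 12-day exposure of rat cortical cultures, starting at plating, on MEA plates. Endpoint: electrodes participating in network-spike peaks, AUC across DIV 5–12, DMSO as negative control.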

[17] = CCTE_Shafer_MEA_dev_spike_duration_mean: CCTE's Neural Network Formation Assay for Mean Spike Duration, Shafer Lab (AID 2284051; active = hit-call score of the fitted dose curve at least 0.9, where 1 is the maximum; inactive = score below 0.9;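 also: mean network spike duration pooled as area under curve over DIV 5 to 12 recordings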)
Procedure, shortened: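 With DMSO as baseline, loss of mean network spike duration was scored from extracellular recordings of rat cortical neurons on MEA plates. Exposure spanned plating to DIV 12; the four recording days were collapsed into one AUC value.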

[18] = CCTE_Shafer_MEA_dev_network_spike_duration_std: CCTE's Neural Network Formation Assay for Standard Deviation of Network Spike Duration, Shafer Lab (AID 2284052; active = hit-call score of the fitted dose curve at least 0.9, where 1 is the maximum; inactive = score below 0.9;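 also: area under curve of spike duration SD across recording days 5 to 12; hits are decreases in network spike duration SD versus DMSO vehicle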)
Procedure, shortened: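 Developing networks of rat cortical neurons were exposed over twelve days in vitro on 48-well MEA plates. Trapezoidal AUC of recordings (DIV 5–12) was analysed for signal loss relative to DMSO vehicle.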

[19] = CCTE_Shafer_MEA_dev_per_network_spike_spike_number_mean: CCTE's Neural Network Formation Assay for Mean Number of Spikes in a Network Spike, Shafer Lab (AID 2284053; active = hit-call score of the fitted dose curve at least 0.9, where 1 is the maximum; inactive = score below 0.9)
Procedure, shortened: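 First, rat cortical cells (1.5 x 10^5/well) were seeded onto MEA wells; second, dosing began at plating and was refreshed on DIV 5 and 9; finally, network-spike spike counts across DIV 5–12 were summarized as AUC.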

[20] = CCTE_Shafer_MEA_dev_per_network_spike_spike_percent: CCTE's Neural Network Formation Assay for Percent of Spikes in a Network Spike, Shafer Lab (AID 2284054; active = hit-call score of the fitted dose curve at least 0.9, where 1 is the maximum; inactive = score below 0.9)
Procedure, shortened: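 Primary rat cortical neurons on 16-electrode MEA wells (PEI-coated, laminin at plating), exposed from day 0 with renewal at DIV 5 and 9; spikes within 0.05 s of network-spike peaks over total spikes, AUC across days 5, 7, 9, 12.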

[21] = CCTE_Shafer_MEA_dev_LDH: CCTE's Lactate Dehydrogenase Assay for Cytotoxicity in the Neural Network Formation Assay, Shafer Lab (AID 2284068);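 also: exposure for twelve days from plating with re-dosing on DIV 5 and 9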
Procedure, shortened: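 Developing rat cortical networks on MEA plates are exposed to compound for 12 days from plating. LDH activity is measured spectrophotometrically, with DMSO as baseline.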

[22] = CCTE_Shafer_MEA_dev_mutual_information_norm: CCTE's Neural Network Formation Assay for Mutual Information Normalization, Shafer Lab (AID 2284091; active = hit-call score of the fitted dose curve at least 0.9, where 1 is the maximum; inactive = score below 0.9)
Procedure, shortened: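 Rat cortical cultures, 48-well MEA, continuous exposure DIV 0–12 with full media/compound change DIV 5 and 9. Readout: inter-electrode mutual information, AxIS adaptive spike detection; AUC across DIV 5/7/9/12 recordings; DMSO baseline, negative fitting direction.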

[23] = CCTE_Shafer_MEA_dev_correlation_coefficient_mean: CCTE's Neural Network Formation Assay for Mean Correlation Coefficient, Shafer Lab (AID 2284093; active = hit-call score of the fitted dose curve at least 0.9, where 1 is the maximum; inactive = score below 0.9)
Procedure, shortened: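 Extracellular firing from rat cortical networks on 48-well MEAs, DMSO-referenced, negative fitting direction. Compound present from plating to DIV12; mean pairwise correlation per well integrated over DIV5–12 recordings by trapezoidal AUC.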

NCCNCCO
outcome [1]: inactive
outcome [2]: inactive
outcome [3]: inactive
outcome [4]: inactive
outcome [5]: inactive
outcome [6]: inactive

CC(C)COC(=O)c1ccc(N)cc1
outcome [1]: inactive
outcome [2]: inactive
outcome [3]: inactive
outcome [4]: inactive
outcome [5]: inactive
outcome [7]: inactive
outcome [6]: inactive

CC(C)NC(=O)c1ccccc1N
outcome [1]: inactive
outcome [2]: inactive
outcome [3]: inactive
outcome [4]: inactive
outcome [5]: inactive
outcome [7]: inactive
outcome [6]: inactive

c1cc2ccc3ccc4ccc5cccc6c(c1)c2c3c4c56
outcome [1]: inactive
AC50 [2]: 1.94 µM (active)
outcome [3]: inactive
outcome [4]: inactive
AC50 [5]: 2.79 µM (active)
outcome [7]: inactive
outcome [6]: inactive
outcome [8]: inactive
outcome [9]: inactive
outcome [10]: inactive
outcome [11]: inactive
outcome [12]: inactive
outcome [13]: inactive
outcome [14]: inactive
outcome [15]: inactive
outcome [16]: inactive
outcome [17]: inactive
outcome [18]: inactive
outcome [19]: inactive
outcome [20]: inactive
outcome [21]: inactive
outcome [22]: inactive
outcome [23]: inactive

From PubChem BioAssay (EPA / NIEHS)
